Test results published in PMC12864922, “TDP-43 directly inhibits mRNA accumulation in neurites through modulation of mRNA stability”.
In all, about 9,900 sequences were measured (“r (bound/input frequency ratio)”: median about 0.7, highest 2% from about 6.5 on). Many of the other results were omitted from the sample, so the highest values are more common in it than they were.

B1: ENSMUSG00000061578.638|Ksr2 (ssRNA)
RNA: GGGAGUUCUACAGUCCGACGAUCGCUUCGAUAUCCGCAUGCUAAGGAAUGGUGCUAGCUAGGGUGUGAGCCAAGCCCUUGAGGCUACUGUGAGUUAUGAGAUGUGUCCAACCCUCAGCCCACAGACUGCAUAUGCCCCAGGACAGCUGUGAAGGUGACCCAAUACAAAAUCGUAAACUAACUUAAAACCAUUAAGGGUUUUUGUUUUGUUGUUGUUUGCUGGCUUUUUGUUUUUUGGGUUGGUUUUCUUUUUCUUUCUUUCUUUUUUUUUUUUUUUUCCAACUCAAGUGUGAACUUUGUUGAUCUCUUGCGGUCGCACUAGUGUGGAAUUCUCGGGUGUCAAGG
B2: ENSMUSG00000028439.326|Fam219a (ssRNA)
RNA: GGGAGUUCUACAGUCCGACGAUCGCUUCGAUAUCCGCAUGCUAAGAUCCUAAUUAGAUAAGAAAAUGCCAAGGGAGGCAAGCCAGAGAAAGCAUCUGCAGGGGCCACAGGCCCAUGGUGGCCCCAUCUGAGCCCCCUCUCCCACCCCAGUUCGCAUCCCCACCACUCAUCAUCUGGGCCCCAACGCUAGAACUCCCCCCACCGCAUCCCCACUGGGCUCUUUGACUCACCCUUCUAGAACAUGGGUGCCUCCUCUCUUUAGACUGCUGCCUUUGCCUCUGACUUCCUGUGGGAUUGAGAGCCACUCUUGCGGUCGCACUAGUGUGGAAUUCUCGGGUGUCAAGG
B3: ENSMUSG00000061578.1149|Ksr2 (ssRNA)
RNA: GGGAGUUCUACAGUCCGACGAUCGCUUCGAUAUCCGCAUGCUAAAUGGCCCAGAAUUAUAGAGGACAGAGGAGAAGGUGGGCAUUGCAAGAUGCUGGAGCUUGGAAAGCAUGGUGGAAUUUGAUACACAUGAUCACCAAGCACCACCCGGGGAAGAAACUGGGUCACUGAGUCACUGGGUCACUCUGUUCCCUGAAGGCCCACCAACCACAUCCGCAUCCUACCUAGGGUGGAACUUUGACUGUCCUCGGGUGUCUCUGCUGUAUAUAGGCCAGUCACAAGCCCUUCUAAAAGCCUGCUCUUGCUCUUGCGGUCGCACUAGUGUGGAAUUCUCGGGUGUCAAGG
B4: ENSMUSG00000043670.240|Diras1|87:91;197:209;220:226;251:259 (ssRNA)
RNA: GGGAGUUCUACAGUCCGACGAUCGCUUCGAUAUCCGCAUGCUACUGUCUGAUGAGCACCAGGUCUGUUCCAGGCUGUGGCAAGCUGGCUCCUGGCUCAGAAGUGACAAAGCUGCAGUACAGAGGCCUCACACACAGGUCAUCACCUCACAGUGGCUACAGACCAGGCUGUGGCCUGAGUGAGCUGGAACCUCUGGGGUGGGGACGAGAAAGAGAGAGGGAGAGAGAGGGGGGAGAGUGACACACACACACACAAGGGGGAGACACACACGGGGAAGAGUGAGAGAGAUAGAGUCAUACACACACUCUUGCGGUCGCACUAGUGUGGAAUUCUCGGGUGUCAAGG
B5: ENSMUSG00000043670.237|Diras1|105:109;215:227;238:244 (ssRNA)
RNA: GGGAGUUCUACAGUCCGACGAUCGCUUCGAUAUCCGCAUGCUAGGGGUGGGUGACACAGGCCUGUCUGAUGAGCACCAGGUCUGUUCCAGGCUGUGGCAAGCUGGCUCCUGGCUCAGAAGUGACAAAGCUGCAGUACAGAGGCCUCACACACAGGUCAUCACCUCACAGUGGCUACAGACCAGGCUGUGGCCUGAGUGAGCUGGAACCUCUGGGGUGGGGACGAGAAAGAGAGAGGGAGAGAGAGGGGGGAGAGUGACACACACACACACAAGGGGGAGACACACACGGGGAAGAGUGAGAGACUCUUGCGGUCGCACUAGUGUGGAAUUCUCGGGUGUCAAGG
B6: ENSMUSG00000043670.242|Diras1|75:79;185:197;208:214;239:247 (ssRNA)
RNA: GGGAGUUCUACAGUCCGACGAUCGCUUCGAUAUCCGCAUGCUACACCAGGUCUGUUCCAGGCUGUGGCAAGCUGGCUCCUGGCUCAGAAGUGACAAAGCUGCAGUACAGAGGCCUCACACACAGGUCAUCACCUCACAGUGGCUACAGACCAGGCUGUGGCCUGAGUGAGCUGGAACCUCUGGGGUGGGGACGAGAAAGAGAGAGGGAGAGAGAGGGGGGAGAGUGACACACACACACACAAGGGGGAGACACACACGGGGAAGAGUGAGAGAGAUAGAGUCAUACACACAGAGGGAGGGAGACUCUUGCGGUCGCACUAGUGUGGAAUUCUCGGGUGUCAAGG
B7: ENSMUSG00000043670.241|Diras1|81:85;191:203;214:220;245:253 (ssRNA)
RNA: GGGAGUUCUACAGUCCGACGAUCGCUUCGAUAUCCGCAUGCUAGAUGAGCACCAGGUCUGUUCCAGGCUGUGGCAAGCUGGCUCCUGGCUCAGAAGUGACAAAGCUGCAGUACAGAGGCCUCACACACAGGUCAUCACCUCACAGUGGCUACAGACCAGGCUGUGGCCUGAGUGAGCUGGAACCUCUGGGGUGGGGACGAGAAAGAGAGAGGGAGAGAGAGGGGGGAGAGUGACACACACACACACAAGGGGGAGACACACACGGGGAAGAGUGAGAGAGAUAGAGUCAUACACACAGAGGGACUCUUGCGGUCGCACUAGUGUGGAAUUCUCGGGUGUCAAGG
B8: ENSMUSG00000043670.233|Diras1 (ssRNA)
RNA: GGGAGUUCUACAGUCCGACGAUCGCUUCGAUAUCCGCAUGCUAUGUCUGUAUGGCUCUGUGUUUUCAGGGGUGGGUGACACAGGCCUGUCUGAUGAGCACCAGGUCUGUUCCAGGCUGUGGCAAGCUGGCUCCUGGCUCAGAAGUGACAAAGCUGCAGUACAGAGGCCUCAGUGUGAGGUCAUCACCUCACAGUGGCUACAGACCAGGCUGUGGCCUGAGUGAGCUGGAACCUCUGGGGUGGGGACGAGAAAGAGAGAGGGAGAGAGAGGGGGGAGAGUGAGUGUGUGUGUGUGAAGGGGGAGCUCUUGCGGUCGCACUAGUGUGGAAUUCUCGGGUGUCAAGG
B9: ENSMUSG00000043670.238|Diras1|99:103;209:221;232:238 (ssRNA)
RNA: GGGAGUUCUACAGUCCGACGAUCGCUUCGAUAUCCGCAUGCUAGGUGACACAGGCCUGUCUGAUGAGCACCAGGUCUGUUCCAGGCUGUGGCAAGCUGGCUCCUGGCUCAGAAGUGACAAAGCUGCAGUACAGAGGCCUCACACACAGGUCAUCACCUCACAGUGGCUACAGACCAGGCUGUGGCCUGAGUGAGCUGGAACCUCUGGGGUGGGGACGAGAAAGAGAGAGGGAGAGAGAGGGGGGAGAGUGACACACACACACACAAGGGGGAGACACACACGGGGAAGAGUGAGAGAGAUAGACUCUUGCGGUCGCACUAGUGUGGAAUUCUCGGGUGUCAAGG
B10: ENSMUSG00000043670.236|Diras1|111:115;221:233;244:250 (ssRNA)
RNA: GGGAGUUCUACAGUCCGACGAUCGCUUCGAUAUCCGCAUGCUAUUUUCAGGGGUGGGUGACACAGGCCUGUCUGAUGAGCACCAGGUCUGUUCCAGGCUGUGGCAAGCUGGCUCCUGGCUCAGAAGUGACAAAGCUGCAGUACAGAGGCCUCACACACAGGUCAUCACCUCACAGUGGCUACAGACCAGGCUGUGGCCUGAGUGAGCUGGAACCUCUGGGGUGGGGACGAGAAAGAGAGAGGGAGAGAGAGGGGGGAGAGUGACACACACACACACAAGGGGGAGACACACACGGGGAAGAGUCUCUUGCGGUCGCACUAGUGUGGAAUUCUCGGGUGUCAAGG
B11: ENSMUSG00000043670.232|Diras1 (ssRNA)
RNA: GGGAGUUCUACAGUCCGACGAUCGCUUCGAUAUCCGCAUGCUAGUGGUGUGUCUGUAUGGCUCUGUGUUUUCAGGGGUGGGUGACACAGGCCUGUCUGAUGAGCACCAGGUCUGUUCCAGGCUGUGGCAAGCUGGCUCCUGGCUCAGAAGUGACAAAGCUGCAGUACAGAGGCCUCAGUGUGAGGUCAUCACCUCACAGUGGCUACAGACCAGGCUGUGGCCUGAGUGAGCUGGAACCUCUGGGGUGGGGACGAGAAAGAGAGAGGGAGAGAGAGGGGGGAGAGUGAGUGUGUGUGUGUGAAGCUCUUGCGGUCGCACUAGUGUGGAAUUCUCGGGUGUCAAGG
B12: ENSMUSG00000043670.234|Diras1 (ssRNA)
RNA: GGGAGUUCUACAGUCCGACGAUCGCUUCGAUAUCCGCAUGCUAUAUGGCUCUGUGUUUUCAGGGGUGGGUGACACAGGCCUGUCUGAUGAGCACCAGGUCUGUUCCAGGCUGUGGCAAGCUGGCUCCUGGCUCAGAAGUGACAAAGCUGCAGUACAGAGGCCUCAGUGUGAGGUCAUCACCUCACAGUGGCUACAGACCAGGCUGUGGCCUGAGUGAGCUGGAACCUCUGGGGUGGGGACGAGAAAGAGAGAGGGAGAGAGAGGGGGGAGAGUGAGUGUGUGUGUGUGAAGGGGGAGAGUGUGCUCUUGCGGUCGCACUAGUGUGGAAUUCUCGGGUGUCAAGG
B13: ENSMUSG00000061578.897|Ksr2|214:218 (ssRNA)
RNA: GGGAGUUCUACAGUCCGACGAUCGCUUCGAUAUCCGCAUGCUAUCCUGGGACACUACCCAAACCCUAGCACUCUCCCAGUGACUCUCCUAUGAGUACAUAUGCCAUCCUGCUUCCUUUGUGGCAAAACCCUGGGUCACCCAGAGACAGAUUUCCCAGAAUCCCUGGGCCACUUCUCAAUUCUACCCAUGACAGACAUGUCCCAUCCAUGAGCCCAGAUAGUCAAAGACUUCAGCACAAGGGUGUUUAGAGUAGGCACACACGAAGUAUCAAUAAGGUUAUUGAGAUGAGGAUUUAGAAAGAUCCUCUUGCGGUCGCACUAGUGUGGAAUUCUCGGGUGUCAAGG

What follows are binders tested against TDP-43 (Homo sapiens, UniProt Q13148 1-414) (assay: RNA Bind-n-Seq with designed 260-mer pool; 25 mM Tris-HCl, 150 mM KCl, 3 mM MgCl2, BSA (printed 500 mg/mL), 20 units/mL SUPERase IN; pH not stated; 500 nM RNA pool, 1 h, 4 C; TDP-43 5, 50, 500 nM; high values mean tight binding). Conditions: protein: recombinant; tags: SBP (GST cleaved off with PreScission; pGEX-GST-SBP).
Chain of TDP-43 (Q13148 whole entry): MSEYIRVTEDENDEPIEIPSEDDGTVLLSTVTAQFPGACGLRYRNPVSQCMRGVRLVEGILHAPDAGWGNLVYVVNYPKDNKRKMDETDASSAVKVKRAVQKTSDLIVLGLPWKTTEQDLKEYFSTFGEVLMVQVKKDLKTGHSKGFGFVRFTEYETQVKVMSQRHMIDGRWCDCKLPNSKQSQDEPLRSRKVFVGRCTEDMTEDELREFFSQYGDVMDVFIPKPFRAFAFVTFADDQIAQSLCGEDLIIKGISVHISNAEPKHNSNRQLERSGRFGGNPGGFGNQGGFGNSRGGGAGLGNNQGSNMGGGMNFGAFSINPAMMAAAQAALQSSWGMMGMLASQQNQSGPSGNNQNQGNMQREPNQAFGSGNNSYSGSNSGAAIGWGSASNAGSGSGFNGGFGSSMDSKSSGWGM
Method in brief: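 An in vitro-transcribed pool of 260-nt 3′ UTR oligos (500 nM) was incubated for 1 h at 4 °C with recombinant SBP-tagged TDP-43 at 5, 50 or 500 nM held on streptavidin beads. The buffer contained 25 mM Tris-HCl, 150 mM KCl, 3 mM MgCl2, BSA and SUPERase IN. Biotin-eluted bound RNA was sequenced, and binding, R, is each oligo's normalized read abundance in the bound sample over that in input.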
For B1, the binding signal was 0.297 R (bound/input frequency ratio).
In the case of B2, the binding signal is reported as 1.54 R (bound/input frequency ratio).
B3 was tested, and the binding signal was 0.863 R (bound/input frequency ratio).
B4 was tested, and the binding signal was 3.45 R (bound/input frequency ratio).
With B5 the binding signal was 9.04 R (bound/input frequency ratio).
For B6, the binding signal was 12.1 R (bound/input frequency ratio).
For B7, the binding signal was 4.89 R (bound/input frequency ratio).
For B8, the binding signal was 7.61 R (bound/input frequency ratio).
In the case of B9, the binding signal is reported as 4.05 R (bound/input frequency ratio).
With B10 the binding signal was 3.82 R (bound/input frequency ratio).
For B11, the binding signal was 6.45 R (bound/input frequency ratio).
In the case of B12, the binding signal is reported as 6.5 R (bound/input frequency ratio).
In the case of B13, the binding signal is reported as 0.295 R (bound/input frequency ratio).
